A collection of fitness landscapes (doi:10.1016/j.celrep.2020.107928)
The full ranking holds about 81,000 sequences; the median of “one-hybrid fitness for binding parS DNA” is about -0.17, and the highest 2% start at about 0.51. The sample holds the highest values, similar sequences and a random draw of the others, so the mix is not that of the screen.

B1: Caulobacter ParB omega fusion; a variant is named by its letters at X, in order, B8GW30 (parent)
chain: MESVVVGEPGMSEGRRGLGRGLSALLGEVDAAPAQAPGEQLGGSREAPIEILQRNPDQPRRTFREEDLEDLSNSIREKGVLQPILVRPSPDTAGEYQIVAGERAWRAAQRAGLKTVPIMVRELDDLAVLEIGIIENVQRADLNVLEEALSYKVLMEKFERTQENIAQTIGKSXSHVANXMRLLXLPDEVQSYLVSGELTAXHARAIAAAADPVALAKQIIEGGLSVRETEALARKAPNLSAGKSKGGRPPRVKDTDTQALESDLSSVLGLDVSIDHRGSTGTLTITYATLEQLDDLCNRLTRGI

Variants of: B1
Assay: one-hybrid fitness for binding parS DNA (scaled: cognate 1, non-cognate 0); higher = stronger binding
Settings: with parS DNA site
How it was run: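 Selection: bacterial one-hybrid in E. coli USO, HIS3 reporter with the site 19 bp from the promoter, 48 hours at 37°C on M9-minus-histidine plus 0.1 mM IPTG and 5 mM 3-AT. Libraries were Caulobacter ParB with four randomised specificity codons, sequenced on Illumina before and after selection. Fitness is the rescaled log change in variant-to-wild-type read ratio, anchored to the cognate and non-cognate sites.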

Variant	one-hybrid fitness for binding parS DNA
RHEM	0.214
RPET	≤ 0.2
RDET	≤ 0.2
RAET	0.68
RHEK	≤ 0.2
RCET	0.758
RHET	0.734
RRET	0.674
RAEK	≤ 0.2
RAEI	≤ 0.2
EKRG	≤ 0.2
SQQG	≤ 0.2
TPYC	≤ 0.2
VTLR	≤ 0.2
QKRV	≤ 0.2
QSKN	≤ 0.2
QNAM	≤ 0.2
EGGH	≤ 0.2
VPIN	≤ 0.2
DWQR	≤ 0.2
RIET	0.709
RIEF	≤ 0.2
RSET	0.653
RGET	0.308

Variant	one-hybrid fitness for binding parS DNA
REET	≤ 0.2
RMEM	0.309
RIEK	≤ 0.2
RMEF	≤ 0.2
PFET	≤ 0.2
RMET	0.731
RFET	0.655
EFET	≤ 0.2
PTPR	≤ 0.2
QSVP	≤ 0.2
AQRA	≤ 0.2
WPTL	≤ 0.2
GPKW	≤ 0.2
RLEY	0.458
RTEP	≤ 0.2
RLEK	≤ 0.2
RLET	0.783
RKEY	0.401
RTEN	0.349
RKET	0.799
RKER	≤ 0.2
RTET	0.75
AEWH	≤ 0.2
ISIL	≤ 0.2

Variant	one-hybrid fitness for binding parS DNA
LPPC	≤ 0.2
TELP	≤ 0.2
PLFM	≤ 0.2
HICT	≤ 0.2
SMNV	≤ 0.2
SGQL	≤ 0.2
LYHP	≤ 0.2
RCQA	0.593
RGQA	0.364
NTQA	≤ 0.2
DTQA	≤ 0.2
RMQA	0.574
RDQA	≤ 0.2
RSQA	0.555
RTQA	0.627
RHQA	0.5
RWQA	0.404
VRKH	≤ 0.2
GAVT	≤ 0.2
RVVL	≤ 0.2
YEHG	≤ 0.2
GAFN	≤ 0.2
CTDH	≤ 0.2
PIDR	≤ 0.2

Variant	one-hybrid fitness for binding parS DNA
SPPW	≤ 0.2
IYKI	≤ 0.2
CLQA	≤ 0.2
NLQA	≤ 0.2
RLQA	0.616
KMPV	≤ 0.2
KSYG	≤ 0.2
MYPR	≤ 0.2
AHSN	≤ 0.2
MNDG	≤ 0.2
QPYH	≤ 0.2
TMHS	≤ 0.2
PTQT	≤ 0.2
RAKP	≤ 0.2
RAVS	0.986
RAVH	0.202
RAKH	0.239
RAVD	≤ 0.2
RAKS	0.874
TSEV	≤ 0.2
RRHL	≤ 0.2
PNHC	≤ 0.2
NLGV	≤ 0.2
RAKG	0.937

Variant	one-hybrid fitness for binding parS DNA
RAKQ	≤ 0.2
RAVR	≤ 0.2
RAVF	≤ 0.2
RAKK	≤ 0.2
RAVG	0.923
QLEL	≤ 0.2
FTDC	≤ 0.2
NTWT	≤ 0.2
RQDP	≤ 0.2
RQNH	0.329
RQNP	≤ 0.2
RQNS	0.921
RQDN	0.431
RQDS	0.977
PMTF	≤ 0.2
IRPV	≤ 0.2
RSLM	0.32
WKDS	≤ 0.2
RSKP	≤ 0.2
RCKC	0.816
RDKC	0.282
RSKC	0.943
RPKC	≤ 0.2
RSKN	0.443

Variant	one-hybrid fitness for binding parS DNA
IDNS	≤ 0.2
QCDG	≤ 0.2
PPSE	≤ 0.2
KIGR	≤ 0.2
ANCC	≤ 0.2
HRKN	≤ 0.2
RNKN	0.354
RNVY	≤ 0.2
RNYY	0.297
RNKS	0.936
RNVP	≤ 0.2
RNVS	0.674
RNKY	0.543
RNVD	≤ 0.2
RNKH	0.219
QADL	≤ 0.2
QIAH	≤ 0.2
YERV	≤ 0.2
YMQL	≤ 0.2
NLRR	≤ 0.2
QKLQ	≤ 0.2
RIAG	0.997
RIFG	0.978
RIAH	0.279

Variant	one-hybrid fitness for binding parS DNA
RIFY	0.462
RIFK	0.283
RIAP	≤ 0.2
YDMG	≤ 0.2
WYYF	≤ 0.2
GTPA	≤ 0.2
PTAE	≤ 0.2
RYIG	0.793
RYPH	≤ 0.2
RYIK	≤ 0.2
RYIN	0.269
RYPG	0.545
RYPN	≤ 0.2
PRFW	≤ 0.2
CGQS	≤ 0.2
HFIF	≤ 0.2
GKTS	≤ 0.2
RLSS	0.991
RLSN	0.455
RLSD	≤ 0.2
RLRH	0.223
RLHS	0.96
RLHH	0.204
RLHP	≤ 0.2

Variant	one-hybrid fitness for binding parS DNA
RLRP	≤ 0.2
RLNH	0.252
RLNS	0.932
RLRS	0.875
RLND	≤ 0.2
QPVT	≤ 0.2
TWLF	≤ 0.2
MFNG	≤ 0.2
MAAA	≤ 0.2
NWPE	≤ 0.2
TFVS	≤ 0.2
VVQN	≤ 0.2
YPYG	≤ 0.2
IVTG	≤ 0.2
LDGI	≤ 0.2
ACHY	≤ 0.2
RLGD	≤ 0.2
RLGS	0.981
RLLS	1.05
RLWN	0.443
RLLH	0.248
RLWD	≤ 0.2
RLGP	≤ 0.2
RLLN	0.44

Variant	one-hybrid fitness for binding parS DNA
RLYN	0.487
RLWS	1.03
RLYS	1.04
RLYD	≤ 0.2
YVWS	≤ 0.2
YNKG	≤ 0.2
RRYE	≤ 0.2
YFLW	≤ 0.2
GWSG	≤ 0.2
SAAF	≤ 0.2
VKNG	≤ 0.2
AELV	≤ 0.2
GLPW	≤ 0.2
PMAN	≤ 0.2
YMPP	≤ 0.2
KVPK	≤ 0.2
RLDN	0.416
RLDH	≤ 0.2
RLDS	1.01
QGEI	≤ 0.2
TFSF	≤ 0.2
YFFS	≤ 0.2
RGGP	≤ 0.2
RGGN	≤ 0.2

Variant	one-hybrid fitness for binding parS DNA
RGCQ	≤ 0.2
RGCD	≤ 0.2
RGGS	0.733
RGWN	≤ 0.2
RGCT	0.51
RGWS	0.573
RGCS	0.595
RGWD	≤ 0.2
RGCN	≤ 0.2
SEDR	≤ 0.2
YADT	≤ 0.2
KCCV	≤ 0.2
VDHL	≤ 0.2
DLCC	≤ 0.2
SLAM	≤ 0.2
NYMG	≤ 0.2
RGSN	0.218
RGQT	0.58
RGIS	0.524
RGHF	≤ 0.2
RGHT	0.519
RGIH	≤ 0.2
RGIN	≤ 0.2
RGSD	≤ 0.2

Variant	one-hybrid fitness for binding parS DNA
RGSS	0.849
TPNI	≤ 0.2
SATH	≤ 0.2
HPWF	≤ 0.2
TRNA	≤ 0.2
QQAP	≤ 0.2
AFMD	≤ 0.2
PRPT	≤ 0.2
LTYS	≤ 0.2
WIST	≤ 0.2
RGSY	0.226
RGNF	≤ 0.2
RGDT	0.371
RGPT	≤ 0.2
RGQD	≤ 0.2
RGNT	0.609
RGST	0.601
RGQN	0.249
RGQS	0.803
RGRT	0.676
RGYT	0.475
LTFV	≤ 0.2
QTHV	≤ 0.2
HQLT	≤ 0.2

Variant	one-hybrid fitness for binding parS DNA
QKHC	≤ 0.2
SLYD	≤ 0.2
GLTA	≤ 0.2
CINY	≤ 0.2
YKSG	≤ 0.2
PKIS	≤ 0.2
EFPF	≤ 0.2
DVWS	≤ 0.2
NFYC	≤ 0.2
DMTG	≤ 0.2
RGRD	≤ 0.2
RGRS	0.932
RGAP	≤ 0.2
RGAT	0.524
RGHS	0.73
RGRP	≤ 0.2
RGHH	≤ 0.2
RGFT	0.455
RGPS	0.336
RGYS	0.586
RGHD	≤ 0.2
RGYD	≤ 0.2
NMTN	≤ 0.2
HQTD	≤ 0.2

Variant	one-hybrid fitness for binding parS DNA
CKKK	≤ 0.2
SMHA	≤ 0.2
LLCV	≤ 0.2
RNEW	≤ 0.2
RGLS	0.65
RGLN	≤ 0.2
RGLD	≤ 0.2
GMLK	≤ 0.2
TTDG	≤ 0.2
RVPH	≤ 0.2
RVIN	0.334
RVIH	≤ 0.2
RVPC	0.637
RVIC	0.846
RVPN	≤ 0.2
HYPN	≤ 0.2
ITNM	≤ 0.2
RSKT	0.796
RCKT	0.748
RDKT	≤ 0.2
RPKT	≤ 0.2
REKT	0.369
RSKK	≤ 0.2
